A short description of the assay: supercomplex reporter luminescence per Hoechst cell count – Hoechst nuclei count (AID 1645838).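 As to all read-outs here: control cybrid cells.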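 As to z-score: higher means more mitochondrial supercomplex formation.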 To be noted: Cells, luminescence/Hoechst cell count ratio; for z-score: stronger effect = higher value; for cell count: measured here: cell number, Hoechst nuclei count.
The mark [1] stands for this setting: library stock concentration (final well concentration not given) 46 uM.
The mark [2] stands for this setting: library stock concentration (final well concentration not given) 278 uM.
The mark [3] stands for this setting: library stock concentration (final well concentration not given) 1.67 mM.
Setting [4] is: library stock concentration (final well concentration not given) 10 mM.
[5] abbreviates: library stock concentration (final well concentration not given) 80 uM.
Setting [6] is: library stock concentration (final well concentration not given) 400 uM.
[7] abbreviates: library stock concentration (final well concentration not given) 2 mM.

Drawing on PubChem BioAssay AID1645838 (ICCB-Longwood Screening Facility, Harvard Medical School, 2021), this text covers z-score, cell count and outcome for 22 compounds.

Several values for one entry are separate records, joined by “and”; a condition that tells them apart may be missing. Identical values can stand only once. About 100 (5%) of roughly 2,000 compounds were called active. Rule as the data show it: active = z-score above about 2; inactive = the rest. For the sample, actives were picked, then their nearest neighbours and some compounds at random. Some compounds were tested as several samples or in several runs, with calls that do not always agree.

As for `CC(C)CCOc1ccc(N)cc1`, the z-score was -0.619 (inactive) and the cell count was determined as 5370.

For `N=C(N)c1ccc2cc(OC(=O)c3ccc(N=C(N)N)cc3)ccc2c1`, the z-score by setting is: under setting [1], 0.0192 (inactive); under setting [2], 0.31 (inactive); under setting [3], -0.356 (inactive); under setting [4], -0.0213 (inactive). Also, the cell count by setting is: under setting [1], 6960; under setting [2], 6430; under setting [3], 7070; under setting [4], 6560.

As to `Cc1cnc(Nc2ccc(F)cc2Cl)nc1-c1c[nH]c(C(=O)NC(CO)c2cccc(Cl)c2)c1` (stereo not drawn), the outcome (library stock 10 mM) is “inactive; censored for cell count”. Moreover, the z-score by setting is: under setting [1], -0.208 (inactive); under setting [2], -0.12 (inactive); under setting [3], 2.01 (active). The cell count under setting [1] stood at 6210, the cell count under setting [2] is 6120 and the cell count under setting [3] was 3060.

Regarding `O=C(O)c1ccc(Nc2ncc3c(n2)-c2ccc(Cl)cc2C(c2c(F)cccc2F)=NC3)cc1`, the outcome (library stock 10 mM) was “inactive; censored for cell count”. The z-score was -0.747 (inactive) under setting [5], -0.464 (inactive) under setting [6] and -0.071 (inactive) under setting [7]. Moreover, the cell count by setting is: under setting [5], 4990; under setting [6], 4350; under setting [7], 3530.

In the case of `COc1cc(Nc2ncc3c(n2)-c2ccc(Cl)cc2C(c2c(F)cccc2OC)=NC3)ccc1C(=O)O`, the outcome (library stock 1.67 mM) is “inactive; censored for cell count” and the outcome (library stock 10 mM) was “inactive; censored for cell count”. Moreover, the z-score is, setting by setting: under setting [1], -0.133 (inactive); under setting [2], 1.85 (inactive). Besides, the cell count was 5510 under setting [1] and 2620 under setting [2].

Turning to `CC(Cc1cc2c(c(C(N)=O)c1)N(CCCO)CC2)NCCOc1ccccc1OCC(F)(F)F` (stereo not drawn), the z-score by setting is: under setting [5], -1.47 (inactive); under setting [6], -1.87 (inactive); under setting [7], -2.9 (inactive); under setting [4], -3.02 (inactive). For the same compound, the cell count under setting [5] is 5980, the cell count under setting [6] stood at 5330, the cell count under setting [7] came out at 5440 and the cell count under setting [4] was 5520.

For the compound `COc1ccc(Br)c(-c2nc3ccccc3c(=O)o2)c1`, the outcome (library stock 10 mM) was “inactive; censored for cell count”. Besides, the z-score was -0.298 (inactive) under setting [5], -0.159 (inactive) under setting [6] and -0.345 (inactive) under setting [7]. Further, the cell count runs as follows: under setting [5], 5250; under setting [6], 5070; under setting [7], 5030.

With `O=c1[nH]oc2cc(Cl)ccc12`, the z-score under setting [1] is -0.28 (inactive), the z-score under setting [2] was 0.381 (inactive), the z-score under setting [3] was -0.301 (inactive) and the z-score under setting [4] was 0.402 (inactive). The cell count runs as follows: under setting [1], 6680; under setting [2], 6710; under setting [3], 6630; under setting [4], 6300.

On to `O=P(O)(O)OC1C(O)C(OP(=O)(O)O)C(O)C(OP(=O)(O)O)C1O` (stereo not drawn), for which the z-score was -0.332 (inactive) and the cell count amounted to 5290.

For `CC(C)CC(NC(=O)NC(CCC(=O)O)C(=O)O)C(=O)O` (stereo not drawn), the z-score by setting is: under setting [1], -0.295 (inactive); under setting [2], 0.0106 (inactive); under setting [3], 0.469 (inactive); under setting [4], 0.233 (inactive). In addition, the cell count by setting is: under setting [1], 6480; under setting [2], 6530; under setting [3], 6460; under setting [4], 6410.

For the compound `Cc1cc(C)c(/C=C2\C(=O)Nc3ccccc32)[nH]1`, the z-score is -0.647 (inactive) and the cell count stood at 5700.

As for `COc1cc(=C2C=c3ccccc3=N2)[nH]c1=Cc1[nH]c(C)cc1C`, the z-score under setting [5] is 0.065 (inactive), the z-score under setting [6] was 2.07 (active), the z-score under setting [7] is 3.14 (active) and the z-score under setting [4] was 1.08 (inactive). In addition, the cell count was determined as 5750 under setting [5], 1640 under setting [6], 1600 under setting [7] and 1560 under setting [4].

`CCCC(NC(C)C(=O)N1C(C(=O)O)C[C@H]2CCCC[C@@H]21)C(=O)OCC` (stereo partly drawn): the z-score reads like this: under setting [5], -0.394 (inactive); under setting [6], 0.104 (inactive); under setting [7], -0.276 (inactive); under setting [4], -0.453 (inactive). Further, the cell count by setting is: under setting [5], 5070; under setting [6], 4880; under setting [7], 5080; under setting [4], 5340.

For the compound `CCCCCCCCC#CCC#CCC#CCCCC(=O)O`, the z-score was 0.153 (inactive) and the cell count came out at 5310.

Consider `CCCCC1C(=O)CC[C@H]2[C@@H]1CC(=O)[C@@H]2CCCCCCC(=O)O` (stereo partly drawn), for which the z-score was -0.162 (inactive) and the cell count was determined as 5440.

Regarding `CC/C=C\C/C=C\C/C=C\CCCCCCCC(=O)OCC`, the z-score is -0.911 (inactive) and the cell count is 5260.

In the case of `O=C(NC1CCN(CC(F)(F)F)CC1)c1ccc(-c2cccc(F)c2)nc1`, the z-score runs as follows: under setting [1], -0.25 (inactive); under setting [2], 0.0438 (inactive); under setting [3], -0.291 (inactive); under setting [4], -0.236 (inactive). Further, the cell count amounted to 6960 under setting [1], 6520 under setting [2], 7210 under setting [3] and 7340 under setting [4].

For `NC(=O)Nc1cc(-c2cccc(F)c2)sc1C(=O)NC1CCCNC1` (stereo not drawn), the outcome runs as follows: (library stock 400 µM) “inactive; censored for cell count”; (library stock 2 mM) “inactive; censored for cell count”; (library stock 10 mM) “inactive; censored for cell count”. For the same compound, the z-score by setting is: under setting [5], 0.798 (inactive) and 2.01 (active); under setting [6], 2.61 (active). In addition, the cell count by setting is: under setting [5], 3580 and 3980; under setting [6], 1750.

On to `NC(=O)Nc1sc(-c2ccc(F)cc2)cc1C(N)=O`, for which the outcome (library stock 10 mM) was “inactive; censored for cell count”. The z-score by setting is: under setting [1], -0.164 (inactive); under setting [2], 0.156 (inactive); under setting [3], 1.6 (inactive). Also, the cell count was determined as 6530 under setting [1], 6190 under setting [2] and 4790 under setting [3].

`Cc1cn(-c2cc(NC(=O)c3ccc(C)c(Nc4nccc(-c5cccnc5)n4)c3)cc(C(F)(F)F)c2)cn1`: the z-score runs as follows: under setting [5], -0.15 (inactive); under setting [6], -0.0425 (inactive); under setting [7], 0.192 (inactive); under setting [4], 1.64 (inactive). Also, the cell count by setting is: under setting [5], 5660; under setting [6], 5720; under setting [7], 5660; under setting [4], 3260.

For the compound `Cc1ccc(NC(=O)c2ccc(CN3CCC(N(C)C)C3)c(C(F)(F)F)c2)cc1Nc1nccc(-c2cncnc2)n1` (stereo not drawn), the z-score under setting [5] was 0.0204 (inactive), the z-score under setting [6] was 0.323 (inactive), the z-score under setting [7] is 1.69 (inactive) and the z-score under setting [4] is 4.49 (active). Moreover, the cell count reads like this: under setting [5], 5990; under setting [6], 5640; under setting [7], 4410; under setting [4], 2490.

Regarding `Cc1ccc(NC(=O)c2ccc(CN3CCN(C)CC3)cc2)cc1Nc1nccc(-c2cccnc2)n1`, the z-score was -0.201 (inactive) under setting [5], -0.672 (inactive) under setting [6], -0.269 (inactive) under setting [7] and -0.486 (inactive) under setting [4]. The cell count under setting [5] is 4460, the cell count under setting [6] came to 4540, the cell count under setting [7] was found to be 4320 and the cell count under setting [4] was found to be 4680.
